# From PubChem BioAssay (Tox21)
# Records with an inconclusive call do not appear. Active and inactive are the calls of the source. The call rests on the fitted dose curve; in most records, active means well fitted cell-killing curve with a large enough effect in the repeat runs; inconclusive means weak or mixed curves, or effect the other way; inactive means flat fitted curve, though single readings scatter.
# Assay: Human pregnane X receptor (PXR) small molecule agonists, qHTS cell viability counter screen (AID 1346977); further: nearly all actives have a fitted effect of over 50% in size
# Conditions: PXR-Luc HepG2 viability, CellTiter-Fluor, 24 h; series mostly up to 92.4 µM; activity change, negative = cytotoxicity: at the top concentration
# Source text: U.S. Tox21 Program National Center for Advancing Translational Sciences [NCATS] NIH Chemical Genomics Center [NCGC] U.S. Environmental Protection Agency [EPA] National Institutes of Environmental Health Sciences [NIEHS] National Toxicology Program [NTP] U.S. Food and Drug Administration [FDA] Tox21 Assay Overview: The human pregnane X receptor (hPXR) regulates the expression of several drug metabolizing enzymes and induction of these proteins is a major mechanism for developing drug resistance in cancer. One such key enzyme catalyzing the drug metabolism is cytochrome P450 3A4 (CYP3A4). Changes in CYP3A4 expression affect drug metabolism, thereby reducing the therapeutic efficacy and altering toxicological response to a drug and which finally causes adverse drug interaction. To screen Tox21 libraries for compounds that activate hPXR-mediated CYP3A4 gene expression, PXR-Luc HepG2 cells were used. Also cytotoxicity of the compounds was tested in parallel by measuring the cell viability using CellTiter-Fluor assay system in the same wells.
# Tox21 Assay Protocol Summary: PXR-Luc HepG2 cells were dispensed at 2,000 per well in 5uL of assay medium containing 5% charcoal-stripped FBS into white solid bottom 1536-well plates (Corning Life Sciences, Corning, NY) using a Multidrop Combi (Thermo Scientific, Waltham, MA) dispenser. The assay plates were incubated at 37 C and 5% CO2 for 5hr, and then 23nL of compounds dissolved in DMSO and positive control were transferred using a Pintool station (Wako, San Diego, CA). The assay plates were incubated at 37C and 5% CO2 for 24hr. For cytotoxicity read, after 23hr incubation at 37C, 1uL CellTiter-Fluor reagent (Promega Corporation, Madison, WI) was added to each well of the assay plates using Flying Reagent Dispenser (FRD, Aurora Discovery, San Diego, CA). After 1hr incubation at 37C and 5% CO2, the fluorescence signal was quantified using a ViewLux plate reader (PerkinElmer, Shelton, CT).
# On the % scale 0 is the no-effect control and ±100 the full control effect; potency means the concentration at half of the fitted maximal effect.
SMILES,"activity change, negative = cytotoxicity",Potency
OCC(O)[C@@H](O)[C@H](O)[C@H](O)CO[C@H]1O[C@H](CO)[C@@H](O)[C@H](O)[C@H]1O (stereo not given in full),5.32% (inactive),
CC(C)(C)C(=O)/C=C/c1ccc(Cl)cc1,-4% (inactive),
NC(=O)c1ncn([C@@H]2O[C@H](CO)[C@@H](O)[C@H]2O)c1O,3.13% [at 42.5 µM] (inactive),
CCCCCN(CCCCC)C(=O)C(CCC(=O)O)NC(=O)c1ccc(Cl)c(Cl)c1 (stereo not given),-13.4% [at 42.5 µM] (inactive),
NC(=O)Nc1nc2ccccc2[nH]1,-0.704% (inactive),
CCCCc1ccc2cccc(S(=O)(=O)O)c2c1,10.9% (inactive),
CC1=CC(=O)CCC1,6.81% (inactive),
CC(=O)N[C@@H](CCC(N)=O)C(=O)O,4.76% [at 42.5 µM] (inactive),
COCc1ccc(COC)cc1,2.75% (inactive),
CCCc1ccc(N)cc1,3% (inactive),
Oc1cc(O)c2c(c1)O[C@H](c1ccc(O)c(O)c1)[C@H](O)C2,-0.605% [at 42.5 µM] (inactive),
CC(C)COC(=O)c1ccccc1O,0.331% (inactive),
O=C(O)CCNC(=O)c1ccc(N=Nc2ccc(O)c(C(=O)O)c2)cc1,-21.3% [at 42.5 µM] (inactive),
NC(=O)CCCCC1CCSS1 (stereo not given),2.25% [at 42.5 µM] (inactive),
C=C(C)[C@@H]1CCC2=CC(=O)C[C@@H](C)[C@]2(C)C1,14.8% (inactive),
CO,0.877% (inactive),
CCCCCCCCCCC1CO1 (stereo not given),1.74% (inactive),
C[N+](C)(C)CC[N+]1(C)Cc2c(Cl)c(Cl)c(Cl)c(Cl)c2C1,-1.91% [at 42.5 µM] (inactive),
N#CCN(CC#N)CCN(CC#N)CC#N,9.02% (inactive),
N#CC1(O)CCCCC1,,17.4 µM (active)

SMILES,"activity change, negative = cytotoxicity",Potency
C=CC(=O)OCCCCCC,8.78% (inactive),
CO[Si](CCCNCCC[Si](OC)(OC)OC)(OC)OC,9.96% (inactive),
COC(=O)CCCCCCCCC(=O)OC,4.26% (inactive),
Cc1nccn1CC1CCc2c(c3ccccc3n2C)C1=O (stereo not given),10.1% [at 42.5 µM] (inactive),
Nc1nc2c(ncn2CCC(CO)CO)c(=O)[nH]1,0.328% [at 42.5 µM] (inactive),
CCCCCCOC(=O)CC(CC(=O)OCCCCCC)(OC(=O)CCC)C(=O)OCCCCCC,8.66% (inactive),
CC(C)N1C(=O)c2ccccc2C1=O,-0.36% (inactive),
Cc1cc(C)c(NC(=O)CN(CC(=O)O)CC(=O)O)c(C)c1Br,1.84% [at 42.5 µM] (inactive),
COC[C@H](c1ccc(C(F)(F)F)cc1)N1CCN(C2(C)CCN(C(=O)c3c(C)ncnc3C)CC2)C[C@H]1C,-18.7% [at 42.5 µM] (inactive),
CC(C)(O)C(=O)c1ccc(OCCO)cc1,4.56% (inactive),
CCCCCCCCCCCl,4.09% (inactive),
C=C(C)C(=O)NCCC[N+](C)(C)C,-0.936% (inactive),
CC/C=C\CCCCO,3.78% (inactive),
COC(=O)C1=C(C)NC(C)=C(C(=O)OCC(C)=O)C1c1ccccc1[N+](=O)[O-] (stereo not given),-22.9% [at 42.5 µM] (inactive),
Cc1ncc(CSSCc2cnc(C)c(O)c2CO)c(CO)c1O,10.6% [at 42.5 µM] (inactive),
CCCCCCCCN(C)CCCCCCCC,11.3% (inactive),
CCO[Si](CCCN=C=O)(OCC)OCC,7.52% (inactive),
CC(C)c1cccc(C(C)C)c1N,15.3% (inactive),
FC(F)(F)C(F)(F)C(F)(F)C(F)(F)C(F)(F)C(F)(F)C(F)(F)C(F)(F)C(F)(F)C(F)(F)F,1.13% [at 8.39 µM] (inactive),
CCc1cc(S(=O)(=O)O)c2cc(C(C)C)cccc1-2,-7.63% [at 42.5 µM] (inactive),
